# The full list was thinned out, with hits kept by preference.
# Pf Dd2 inh: blocks in vitro growth of P. falciparum Dd2 | Potency, µM (top dose mostly 28.9 µM), for the others: at the top dose activity, negative = inhibition, hits mostly inhibitors | P. falciparum Dd2 growth, SYBR Green, 72 h | actives 4.3% (n = 120,000); active = well fitted inhibition curve with a large enough effect;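 note: plate controls were DMSO vehicle for no effect and reference drug for full effect; nearly all actives have a fitted effect of over 65% in size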
#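 Readout: SYBR Green fluorescence, 485 nm excitation, 535 nm emission, after ~16 h lysis at 37C. Before that, Dd2-infected red cells (2.5% hematocrit) grew 72 h with compound, 29 uM top final concentration.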
# The depositor's hits bear a star; i = inactive; [ ] = another dose, or the depositor's remark. Potency is the fitted concentration of half-maximal effect.
SMILES,Pf Dd2 inh
Cc1ccc(C(=O)N2CCC3(CC2)NC(=O)N(Cc2ccccc2)C3=O)cc1,41%
COc1cccc(CC2(CO)CCCN(C(=O)c3cn4ccsc4n3)C2)c1 (stereo not given),-21%
COc1ccc(CNC(=O)N2CCCC(Cc3noc(-c4cnccn4)n3)C2)cc1 (stereo not given),i
CCC(=O)NC[C@H]1Cn2cc(-c3ccc(OC)cc3)nc2CO1,i
COc1ccc(-c2cn3c(n2)CO[C@@H](CNC(=O)C2CCCC2)C3)cc1,-21%[44.1 µM]
Cc1nc(C)c(C(=O)NCCc2ncc(C)n2C2CCC2)s1,i
O=C(NCc1ccc(F)cc1)c1cc(-c2ccc(Cl)cc2Cl)c2cccn2n1,-4%
COc1cccc(CC(=O)NCCC2CCN(C(=O)Nc3ccccc3C)CC2)c1,-10%
Cc1occc1C(=O)N1CCC(C2CCN(c3ncccn3)CC2)C1 (stereo not given),-21%
COCCN(CCOC)S(=O)(=O)c1ccc(C(=O)Nc2sc3c(c2C(=O)OC)CCN(C)C3)cc1,11µM*
Cc1ccc2nc(C3CCN(Cc4cccc(-c5ccsc5)c4)CC3)[nH]c(=O)c2c1,7%
O=C([C@H]1C[C@H](Oc2ccccc2)CN1C(=O)c1cccc(F)c1)N1CCOCC1,10%
CCc1ccc(C(=O)c2cnc3ccc(C)cc3c2S(=O)(=O)c2ccc(OC)cc2)cc1,11µM*
CCn1c(COc2ccc(C)nc2)nnc1C1CC(N)C1 (stereo not given),-26%
COc1ccc(CCC(=O)N2[C@H]3CC[C@@H]2c2cnc(C)nc2C3)cc1,12%
COc1cc(-c2nc(-c3c(C)noc3C)cc3c2cc(C)n3C)ccn1,-5%[44.1 µM]
COc1ccc(Nc2nnc(-c3ccc(C)c(S(=O)(=O)N4CCN(C)CC4)c3)c3ccccc23)cc1,8.9µM*
COc1ccc(CN2CCC[C@H]2c2nc(-c3ccnc(N4CCOCC4)c3)no2)cc1,-26%[44.1 µM]
CCOC(=O)N1CCc2c(sc3c2c(=O)n(Cc2ccccc2)c(=O)n3Cc2cccc(Cl)c2)C1,11µM*
CC(=O)N1CCC(Oc2ccc(Cl)cc2C(=O)N(C)Cc2csc(C)n2)CC1,-5%
O=C(Cn1ncc2c3ccccc3n(Cc3ccc(F)cc3)c2c1=O)NCCCN1CCCCC1,5µM*
COc1ccc2[nH]cc(CCN=C(NC(=O)c3cccc(Cl)c3)Nc3nc(C)cc(C)n3)c2c1,8.9µM*
CCCN1CC(C(=O)N2CCn3nc(Cc4ccccc4)cc3C2)CCC1=O (stereo not given),-16%
COc1ccc(NC(=O)Cn2cccc2-c2nc(-c3ccc4c(c3)OCO4)no2)cc1OC,-24%
NCc1cccc(-c2ccc(F)cc2F)c1,13µM*
SMILES,Pf Dd2 inh
CSc1ccc(-c2nc3cc(C)ccn3c2Nc2ccc(C)cc2)cc1,0%
COc1ccc(CN2CCC3(Cc4ccccc4NC3=O)C2)cc1 (stereo not given),10µM*
COCC(=O)NC1CCC12CCN(S(=O)(=O)c1cccc3cccnc13)CC2 (stereo not given),-7%
C=CCC(=O)N1CCCC1C(=O)Nc1ccc(-c2cccc(OC)c2)cc1 (stereo not given),-14%
COc1ccccc1-n1cc(C(=O)NC(C(=O)O)c2c(C)n[nH]c2C)cn1 (stereo not given),-17%
O=C1CCN(Cc2ccncc2)CCCC(C(=O)NCCCc2ccccc2)CCN1 (stereo not given),-25%
CC(=O)N1CCCC1c1nc(C2CN(S(=O)(=O)c3cccs3)C2)no1 (stereo not given),-9%
O=C(c1ccccc1Cl)N1CCC(N2CC3CCCN3C2=O)CC1 (stereo not given),9%
COc1cncc(Nc2cnc3ccc(N(C)Cc4ccc(F)cc4)nn23)c1,i
Cc1cc(Cl)ccc1NC(=O)NCC1CCOCC1,3%
Cc1ccc(Cn2cc(S(=O)(=O)c3ccccc3)c(=O)c3cc(F)c(N4CCOCC4)cc32)cc1,10µM*
COc1ccc(S(=O)(=O)N2C[C@@H]3C[C@H](C2)c2ccc(-c4ccccc4C)c(=O)n2C3)cc1,-1%
COc1ccc2nc(N(Cc3cccnc3)C(=O)COc3ccccc3)sc2c1,16%
CCCCOc1ccc(C(=O)N2CCC(Cc3nc(-c4ccccc4)no3)CC2)cc1,-26%
CN1CCc2nc3sc(C(=O)Nc4ccccc4OC(F)(F)F)c(N)c3cc2C1,-14%
CNc1ccc(OC2CCN(C(=O)CCc3nc4ccccc4[nH]3)C2)nc1 (stereo not given),i
COCCC(=O)Nc1cccnc1OC1CCN(C)C1 (stereo not given),-19%
CN1C(=O)c2cccn2CC1C(=O)NCC1CC1 (stereo not given),29%
CCOc1ccc(C(=O)c2cn(Cc3ccccc3OC)c3cc4c(cc3c2=O)OCCO4)cc1,-13%
COc1cc(C(=O)NC2CCCN(c3cc(-c4ccccc4)[nH]n3)C2)cc(OC)c1OC (stereo not given),i
CC(=O)N1CCc2nc(C(C)C)nc(-c3ccc(O)cc3)c2CC1,-21%[44.1 µM]
Cc1cc(F)ccc1OC1(C(=O)O)CCN(c2ncnc3nc[nH]c23)CC1,-1%
COc1ccc(OC)c(CNC(=O)c2cc3c(Cl)nc4ccccc4c3s2)c1,50%
COc1ccc(CN2CCC3(CC2)CC(C)=NO3)cc1,-18%[44.1 µM]

# From PubChem
